“And” between values parts separate entries of the source, which are not always exact repeats. Identical values can stand only once. Records with an inconclusive call do not appear. Entries that show only a call come without a potency. The source made the active and inactive calls. Calls come from the whole dose curve; as a rule, active = well fitted cell-killing curve with a large enough effect in the repeat runs; inconclusive = weak or mixed curves, or effect the other way; inactive = flat fitted curve, though single readings scatter.
Potency is the fitted concentration of half-maximal effect.

This assay in a line: cAMP Responsive Elements (CRE) small molecule antagonists, cell-based qHTS assay: qHTS cell viability counter screen (AID 2060913). Note: nearly all actives have a fitted effect of over 40% in size. The following applies: CRE-bla HEK293T viability, CellTiter-Glo luminescence, 5 h; series mostly up to 92.4 µM. The source says: U.S. Tox21 Program National Center for Advancing Translational Sciences [NCATS] Division of Preclinical Innovation [DPI] U.S. Environmental Protection Agency [EPA] National Institutes of Environmental Health Sciences [NIEHS] National Toxicology Program [NTP] U.S. Food and Drug Administration [FDA] Tox21 Assay Overview: CREB (cyclic-AMP Responsive Element Binding Protein) is a cellular transcription factor. It binds to certain DNA sequences called cAMP Responsive Elements (CRE) and regulates the transcription of the genes. […] This cell line can be used to find agonists/antagonists of the cyclic AMP signaling pathway. The activation of the report gene under culture conditions can be detected by fluorescence intensity. This cell line has been used to screen the Tox21 10K compound library to identify agonists that induce oxidative stress. The cytotoxicity of the Tox21 compound library against the CRE-bla cell line was tested in parallel by measuring the cell viability using CellTiter-Glo assay (Promega, Madison, WI) in the same wells.
Tox21 Assay Protocol Summary: CRE-bla Hek 293T cells were suspended in assay medium (DMEM containing 10% dialyzed FBS, 0.1 mM NEAA, 1 mM sodium pyruvate and 25 mM HEPES) and dispensed at 2,000 cells/4 uL /well into 1536-well black wall/clear bottom plates using a Multidrop Combi (ThermoFisher Scientific, Waltham, MA) dispenser. After the assay plates were incubated at 37 C/5% CO2 for 18 hrs, 23 nL of compounds dissolved in DMSO, positive controls or DMSO only was transferred to the assay plate by a pintool workstation (Kalypsys, San Diego, CA), followed by addition of 1 uL of 1.25uM NKH477 (0.25 uM as final concentration) in assay medium using a Flying Reagent Dispenser (Aurora Discovery, San Diego, CA). The plates were incubated at 37 C and 5% CO2 for 3 hrs. Then 1 uL of LiveBLAzer B/G FRET substrate (Invitrogen, Carlsbad, CA) was added to each well using Bioraptr Flying Reagent Dispenser (FRD, Aurora Discovery, San Diego, CA). The plates were incubated at room temperature for 2 h, then fluorescence intensities were measured using an Envision plate reader (PerkinElmer, Shelton, CT) at Excitation 405nm, Emission 460nm and 530nm. The % activity was determined from the ratio of 460nm/530nm. For cell viability readout that measures cytotoxicity, 4 uL /well of CellTiter-Glo reagent was added into the assay plates using Bioraptr FRD. After 30 min incubation at room temperature, the luminescence intensity in the assay plates was measured using a ViewLux (PerkinElmer, Shelton, CT) plate reader.
In the case of `CCOP(=O)(OCC)Oc1cc(C)nc(C(C)C)n1`, the Potency result was “inactive”.

Take `COC(=O)C(C)N(C(=O)c1ccco1)c1c(C)cccc1C` (stereo not given): the Potency result is “inactive”.

As to `CC(C)Nc1ccc(Nc2ccccc2)cc1`, the Potency was 50.8 µM (active).

With `O=[N+]([O-])c1ccccc1O`, the Potency result was “inactive”.

Take `CCNc1nc(NCC)nc(SC)n1`: the Potency result was “inactive”.

For the molecule `OCCSCSCCO`, the Potency result is “inactive”.

`Cc1coc2c1CCC(C)C2` (stereo not given): the Potency result is “inactive”.

With `COP(=O)(NC(C)=O)SC` (stereo not given), the Potency entry was “inactive”.

For the molecule `CN(C)[C@@H]1C(=O)C(C(N)=O)=C(O)[C@@]2(O)C(=O)C3=C(O)c4c(O)ccc(Cl)c4[C@@](C)(O)[C@H]3C[C@@H]12`, the Potency entry is “inactive”.

Turning to `Clc1ccc(C(Cl)(Cl)Cl)cn1`, the Potency entry is “inactive”.

Regarding `CC(C)(C)NCC(O)c1cc(Cl)c(N)c(Cl)c1` (stereo not given), the Potency result is “inactive”.

As to `COc1ccccc1N`, the Potency result is “inactive”.

Take `CCCN(CCC)c1c([N+](=O)[O-])cc(C(C)C)cc1[N+](=O)[O-]`: the Potency result was “inactive”.

`CCC[N+]1(C)CCCC1`: the Potency result was “inactive”.

With `S=C=S`, the Potency entry was “inactive”.

For `O=c1c2ccccc2c(=O)c2c1cc(Cl)c1[nH]c3c([nH]c12)c(Cl)cc1c(=O)c2ccccc2c(=O)c13`, the Potency entry is “inactive”.

In the case of `CCCCCc1cc(O)cc(O)c1`, the Potency entry is “inactive”.

Regarding `COc1cc(OC)nc(Oc2cccc(Oc3nc(OC)cc(OC)n3)c2C(=O)O)n1`, the Potency entry was “inactive”.

For the molecule `CC(=O)O.CC(=O)O.CC(=O)O.CC(=O)O.CC(=O)O.CC(=O)O.CC(=O)O.O.O.[Cr].[Cr].[Cr]`, the Potency entry is “inactive”.

Regarding `CCC(Br)(CC)C(=O)NC(N)=O`, the Potency entry was “inactive”.

Regarding `CCN(CC)N=O`, the Potency result was “inactive”.

For `C=CC(=O)OC`, the Potency entry is “inactive”.

For the molecule `CC1=NNC(=O)N(/N=C/c2cccnc2)C1`, the Potency entry was “inactive”.

For `O=P1(N(CCCl)CCCl)NCCCO1` (stereo not given), the Potency result was “inactive”.

For `ClC(Cl)(Cl)Cl`, the Potency result was “inactive”.

`N#CC(Cl)Cl`: the Potency result was “inactive”.

As for `N#CCCCCC#N`, the Potency entry is “inactive”.

On to `CSc1nc(N=[N+]=[N-])nc(NC(C)C)n1`, for which the Potency entry was “inactive”.

In the case of `O=C(N[C@H]1CN2CCC1CC2)c1cc2ccoc2cn1`, the Potency entry was “inactive”.

On to `CCCCCCCCCCCCCCCC[n+]1ccccc1`, for which the Potency is 57 µM (active) and 54.5 µM (active) and 56.2 µM (active).

For `COc1cccc(C=O)c1`, the Potency entry is “inactive”.

In the case of `N#CN`, the Potency result was “inactive”.

As for `COc1cccc(C(=O)NN(C(=O)c2cc(C)cc(C)c2)C(C)(C)C)c1C`, the Potency entry was “inactive”.

`NP(N)(=O)NC(=O)c1ccc(F)cc1`: the Potency entry was “inactive”.

Regarding `Oc1ccc2c3c1O[C@H]1[C@@H](O)C=C[C@H]4[C@@H](C2)NCC[C@@]341`, the Potency result was “inactive”.

As to `CC(C)Br`, the Potency result was “inactive”.

Regarding `C=C(C)C(=O)OCC(CC)CCCC` (stereo not given), the Potency entry was “inactive”.

Regarding `CCN(CC)C(=O)N[C@@H]1C=C2c3cccc4[nH]cc(c34)C[C@@H]2N(C)C1`, the Potency result is “inactive”.

As to `Clc1ccc2ccccc2c1`, the Potency result is “inactive”.

As for `CC1(C)CC/C(=C/c2ccc(Cl)cc2)C1(O)Cn1cncn1` (stereo not given), the Potency result was “inactive”.

The record behind these values is PubChem BioAssay (Tox21).
